# Measurements published in PubChem BioAssay (Tox21).
# Inconclusive results are not listed. Active and inactive are the calls of the source. Unless noted, calls come from the whole dose curve; as a rule, active = well fitted cell-killing curve with a large enough effect in the repeat runs; inconclusive = weak or mixed curves, or effect the other way; inactive = no such curve, though single readings can be large or run the other way.
# Target: Peroxisome proliferator-activated receptor delta (Homo sapiens) (UniProt Q03181)
# Experiment: qHTS assay to identify small molecule antagonists of the peroxisome proliferator-activated receptor delta (PPARd) signaling pathway (AID 743215; active = well fitted inhibition curve with a large enough effect in the signal ratio in the repeat runs, not every such curve was filed as active; the % refers to the signal ratio;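 note: cells stimulated with agonist L165041 at 300 nM final during compound exposure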)
# Details: HEK293H PPARd-UAS-bla, beta-lactamase FRET ratio, antagonist, 17 h; series mostly up to 62 µM; ratio activity, negative = inhibition: at the top concentration
# Procedure, shortened: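 Cells: HEK293H with a UAS-driven beta-lactamase reporter responsive to PPARd. Compounds were co-added with L165041 (300 nM, final) and incubated 17 h at 37 C before a 2 h room-temperature FRET substrate step and fluorescence reading.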
# % is set by controls: 0 for no effect and ±100 for the full control effect.
# Chain of Peroxisome proliferator-activated receptor delta (Homo sapiens) (Q03181 whole entry, looked up): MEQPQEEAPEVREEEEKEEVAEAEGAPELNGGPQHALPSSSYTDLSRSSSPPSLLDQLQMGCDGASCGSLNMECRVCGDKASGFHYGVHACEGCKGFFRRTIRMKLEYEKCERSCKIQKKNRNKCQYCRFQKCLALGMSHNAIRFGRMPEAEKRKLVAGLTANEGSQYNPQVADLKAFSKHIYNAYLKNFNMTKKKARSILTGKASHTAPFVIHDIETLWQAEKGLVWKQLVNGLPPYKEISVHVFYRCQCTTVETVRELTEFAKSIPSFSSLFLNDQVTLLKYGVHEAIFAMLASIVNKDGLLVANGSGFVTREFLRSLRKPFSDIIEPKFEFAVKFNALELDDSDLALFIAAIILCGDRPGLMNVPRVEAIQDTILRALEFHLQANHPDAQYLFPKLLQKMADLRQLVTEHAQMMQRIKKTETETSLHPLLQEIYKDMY
row,SMILES,"ratio activity, negative = inhibition"
1,O=C(CCCl)NCc1ccccc1,-7.43% (inactive)
2,O=C(O[C@@H](C(=O)O)[C@@H](OC(=O)c1ccccc1)C(=O)O)c1ccccc1,10.9% [at 80.4 µM] (inactive)
3,Nc1cccc(S(=O)(=O)O)c1,-6.82% (inactive)
4,CCOC(=O)c1ccccc1O,-2.01% (inactive)
5,CC1(C)S[C@@H]2[C@H](NC(=O)C(C(=O)O)c3ccccc3)C(=O)N2[C@H]1C(=O)O (stereo not given in full),-5.85% (inactive)
6,Cc1cc(NS(=O)(=O)c2ccc(N)cc2)nc(C)n1,-1.65% (inactive)
7,Cc1cc(S(=O)(=O)O)c(N)cc1Cl,-0.446% [at 80.4 µM] (inactive)
8,Cc1nnc(SCC2=C(C(=O)O)N3C(=O)[C@@H](NC(=O)Cn4cnnn4)[C@H]3SC2)s1,-2.54% (inactive)
9,CC(C)(C)C1CCCCC1=O (stereo not given),-10.4% (inactive)
10,CC(CNC1CCCCC1)OC(=O)c1ccccc1 (stereo not given),-0.621% (inactive)
11,O=C(O)[C@@H]1CSCN1,0.876% (inactive)
12,CC1=C(O)C(=O)OC1C (stereo not given),14.9% (inactive)
13,Cc1ncc(CO)c(CN)c1O,4.1% (inactive)
14,O=S(=O)(O)C(F)(F)F,9.6% (inactive)
15,CN1CCN(c2c(F)cc3c(=O)c(C(=O)O)cn(CCF)c3c2F)CC1,0.844% (inactive)
16,O=C(O)c1cccc(Cl)c1Cl,-1.83% (inactive)

row,SMILES,"ratio activity, negative = inhibition"
1,Cc1ccc([N+](=O)[O-])cc1Cl,-9.52% [at 80.4 µM] (inactive)
2,NCCCN1CCN(CCCN)CC1,-20% (inactive)
3,FC(F)(F)c1ccccc1,10.6% (inactive)
4,COC(=O)N[C@H](C(=O)N[C@@H](Cc1ccccc1)[C@@H](O)CN(Cc1ccc(-c2ccccn2)cc1)NC(=O)[C@@H](NC(=O)OC)C(C)(C)C)C(C)(C)C,0.826% (inactive)
5,OCCN1CCN(CCO)CC1,12% [at 80.4 µM] (inactive)
6,CCCCN1C[C@H](O)[C@@H](O)[C@H](O)[C@H]1CO,9.34% (inactive)
7,CCN[C@H]1CN(CCCOC)S(=O)(=O)c2sc(S(N)(=O)=O)cc21,2.07% (inactive)
8,C=Cc1ccccc1,-0.765% (inactive)
9,COc1cc(Cl)ccc1Cl,9.6% [at 80.4 µM] (inactive)
10,Cc1ccsc1C(=CCCN1CCC[C@@H](C(=O)O)C1)c1sccc1C,-3.35% (inactive)
11,N#CSCC(=O)O,1.87% (inactive)
12,CC(C)Nc1nc(N)nc(Cl)n1,0.116% (inactive)
13,CC(C)S,1.69% [at 80.4 µM] (inactive)
14,COc1cc(C)ccc1C(C)C,1.16% (inactive)
15,CCC1(C)NC(=O)NC1=O (stereo not given),-14.7% (inactive)
16,C=C(C)C(=O)OCCOP(=O)(O)O,5.13% [at 80.4 µM] (inactive)

# Target: Bile acid receptor (Homo sapiens) (UniProt Q96RI1)
# Experiment: qHTS assay to identify small molecule antagonists of the farnesoid-X-receptor (FXR) signaling pathway (AID 743217; active = well fitted inhibition curve with a large enough effect in the signal ratio in the repeat runs, not every such curve was filed as active; the % refers to the signal ratio)
# Details: HEK293T FXR-UAS-bla, beta-lactamase ratio, CDCA-stimulated, 16 h; series mostly up to 62.6 µM; activity change, negative = inhibition: at the top concentration
# Procedure, shortened: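 Cells carrying a UAS-driven beta-lactamase reporter (GeneBLAzer FXR-UAS-bla HEK 293T) were plated and rested 5 h at 37 °C. Compounds in DMSO were added alongside chenodeoxycholic acid agonist at 50 uM final and left 16 h at 37 °C before FRET substrate readout.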
# Chain of Bile acid receptor (Homo sapiens) (Q96RI1 whole entry, looked up): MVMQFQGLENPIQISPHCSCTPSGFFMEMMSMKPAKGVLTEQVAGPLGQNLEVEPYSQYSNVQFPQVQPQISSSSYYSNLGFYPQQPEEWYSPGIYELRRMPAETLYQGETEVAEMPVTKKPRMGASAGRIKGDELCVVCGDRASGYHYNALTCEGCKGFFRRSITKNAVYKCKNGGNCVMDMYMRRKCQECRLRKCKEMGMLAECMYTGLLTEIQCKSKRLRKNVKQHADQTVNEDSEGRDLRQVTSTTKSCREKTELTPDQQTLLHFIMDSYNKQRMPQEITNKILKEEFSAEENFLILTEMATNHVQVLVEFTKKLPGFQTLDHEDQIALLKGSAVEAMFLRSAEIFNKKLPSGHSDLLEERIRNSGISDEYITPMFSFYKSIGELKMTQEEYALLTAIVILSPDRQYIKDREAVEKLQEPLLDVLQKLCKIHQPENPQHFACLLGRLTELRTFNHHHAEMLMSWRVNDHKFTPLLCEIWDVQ
row,SMILES,"activity change, negative = inhibition"
1,Cc1ccc(C)c(N)c1,2.82% (inactive)
2,CCCC(CCC)(C(=O)OCC)C(=O)OCC,7.55% (inactive)
3,CC1(C)C(=O)N(Cl)C(=O)N1Br,4.63% (inactive)

# Test system: not listed separately
# Experiment: qHTS assay to identify small molecule agonists of the farnesoid-X-receptor (FXR) signaling pathway - cell viability counter screen (AID 743218); note: nearly all actives have a fitted effect of over 45% in size
# Details: FXR-bla HEK293T viability, CellTiter-Glo luminescence, 16 h; series mostly up to 62.6 µM; viability change, negative = cytotoxic: at the top concentration
# Procedure, shortened: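 Cells were seeded, left 5 h at 37 C and 5% CO2, then dosed with compound in DMSO for 16 h. After the beta-lactamase FRET read, CellTiter-Glo was added and luminescence measured 30 min later.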
row,SMILES,"viability change, negative = cytotoxic"
1,O=C(O[C@@H](C(=O)O)[C@@H](OC(=O)c1ccccc1)C(=O)O)c1ccccc1,-5.72% [at 81.1 µM] (inactive)
2,Nc1cccc(S(=O)(=O)O)c1,23.1% (inactive)
3,CCOC(=O)c1ccccc1O,0.576% (inactive)
4,CCCOCCC,55.4% (inactive)
5,CC1(C)S[C@@H]2[C@H](NC(=O)C(C(=O)O)c3ccccc3)C(=O)N2[C@H]1C(=O)O (stereo not given in full),-27.9% (inactive)
6,Cc1cc(NS(=O)(=O)c2ccc(N)cc2)nc(C)n1,2.21% (inactive)
7,Cc1ccc(C)c(N)c1,19.3% (inactive)
8,Cc1cc(S(=O)(=O)O)c(N)cc1Cl,5.09% [at 81.1 µM] (inactive)
9,Cc1nnc(SCC2=C(C(=O)O)N3C(=O)[C@@H](NC(=O)Cn4cnnn4)[C@H]3SC2)s1,1.55% (inactive)
10,CC(C)(C)C1CCCCC1=O (stereo not given),0.25% (inactive)
11,CCCC(CCC)(C(=O)OCC)C(=O)OCC,2.99% (inactive)
12,CC(CNC1CCCCC1)OC(=O)c1ccccc1 (stereo not given),-15% (inactive)
13,O=C(O)[C@@H]1CSCN1,11.7% (inactive)
14,CC1=C(O)C(=O)OC1C (stereo not given),12.5% (inactive)
15,Cc1ncc(CO)c(CN)c1O,2.54% (inactive)
16,O=S(=O)(O)C(F)(F)F,-10.3% (inactive)
17,CN1CCN(c2c(F)cc3c(=O)c(C(=O)O)cn(CCF)c3c2F)CC1,-15.1% (inactive)
18,O=C(O)c1cccc(Cl)c1Cl,-2.56% (inactive)

row,SMILES,"viability change, negative = cytotoxic"
1,Cc1ccc([N+](=O)[O-])cc1Cl,-0.618% [at 81.1 µM] (inactive)
2,NCCCN1CCN(CCCN)CC1,10.2% (inactive)
3,FC(F)(F)c1ccccc1,-0.167% (inactive)
4,COC(=O)N[C@H](C(=O)N[C@@H](Cc1ccccc1)[C@@H](O)CN(Cc1ccc(-c2ccccn2)cc1)NC(=O)[C@@H](NC(=O)OC)C(C)(C)C)C(C)(C)C,-1.67% (inactive)
5,OCCN1CCN(CCO)CC1,8.7% [at 81.1 µM] (inactive)
6,O=CCCc1ccccc1,7.68% (inactive)
7,CCN[C@H]1CN(CCCOC)S(=O)(=O)c2sc(S(N)(=O)=O)cc21,-2.56% (inactive)
8,C=Cc1ccccc1,-0.551% (inactive)
9,COc1cc(Cl)ccc1Cl,25.9% [at 81.1 µM] (inactive)
10,Cc1ccsc1C(=CCCN1CCC[C@@H](C(=O)O)C1)c1sccc1C,9.18% (inactive)
11,N#CSCC(=O)O,10.6% (inactive)
12,CC1(C)C(=O)N(Cl)C(=O)N1Br,3.44% (inactive)
13,CC(C)Nc1nc(N)nc(Cl)n1,5.19% (inactive)
14,CC(C)S,3.86% [at 81.1 µM] (inactive)
15,COc1cc(C)ccc1C(C)C,24.2% (inactive)
16,CCC1(C)NC(=O)NC1=O (stereo not given),-6.39% (inactive)
17,C=C(C)C(=O)OCCOP(=O)(O)O,18.7% [at 81.1 µM] (inactive)

# Target: Bile acid receptor (Homo sapiens) (UniProt Q96RI1)
# Experiment: qHTS assay to identify small molecule agonists of the farnesoid-X-receptor (FXR) signaling pathway (AID 743220; active = well fitted activation curve with a large enough effect in the signal ratio in the repeat runs, not every such curve was filed as active; the % refers to the signal ratio)
# Details: HEK293T FXR-UAS-bla, beta-lactamase FRET ratio, 16 h; series mostly up to 62.6 µM; activation: at the top concentration
# Procedure, shortened: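 FXR-UAS-bla HEK 293T cells carrying a UAS-driven beta-lactamase reporter were plated for 5 h at 37C/5% CO2, then exposed to DMSO-dissolved Tox21 10K compounds for 16 h at 37C. A LiveBLAzer B/G FRET substrate was loaded for 2 h at room temperature before fluorescence reading.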
row,SMILES,activation
1,Cc1ccc(C)c(N)c1,-1.93% (inactive)
2,CCCC(CCC)(C(=O)OCC)C(=O)OCC,1.75% (inactive)
3,CC(CNC1CCCCC1)OC(=O)c1ccccc1 (stereo not given),-4.78% (inactive)
4,CCOc1ccc(OCC)c(Cl)c1,0.853% (inactive)
5,CC1=C(O)C(=O)OC1C (stereo not given),-0.42% (inactive)
6,Cc1ccc([N+](=O)[O-])cc1Cl,-2.11% [at 81.1 µM] (inactive)
7,N#CSCC(=O)O,2.27% (inactive)
8,CC1(C)C(=O)N(Cl)C(=O)N1Br,-0.0309% (inactive)
9,COc1cc(C)ccc1C(C)C,0.317% (inactive)
10,CCC1(C)NC(=O)NC1=O (stereo not given),-0.328% (inactive)
